In the library only some 27% were active in any assay of this set; here they are far more common.
Cav32 inh = human Cav3.2 channel inhibition, primary screen; Cav3.2-expressing cells, Fluo-4 calcium fluorescence FDSS; hits give low values; hit rate 4% among 100,000; AID 449739; B-score at 10 µM; O95180;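 active means single-dose well whose peak fluorescence ratio is a statistical outlier from its plate by either plate-standardised score or position-corrected B-score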
CYP2C19 inhib = human CYP2C19 inhibition; P33261; CYP2C19 Supersomes, luciferin-H EGE luminescence, 30 min; inhibition, % at 5 µM; hit rate 21% among 96,000; AID 778;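 active means CYP2C19 inhibition above a set limit at 5 µM in the primary screen, cut at about 50% in these data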
Target sequence (P33261 whole entry, looked up): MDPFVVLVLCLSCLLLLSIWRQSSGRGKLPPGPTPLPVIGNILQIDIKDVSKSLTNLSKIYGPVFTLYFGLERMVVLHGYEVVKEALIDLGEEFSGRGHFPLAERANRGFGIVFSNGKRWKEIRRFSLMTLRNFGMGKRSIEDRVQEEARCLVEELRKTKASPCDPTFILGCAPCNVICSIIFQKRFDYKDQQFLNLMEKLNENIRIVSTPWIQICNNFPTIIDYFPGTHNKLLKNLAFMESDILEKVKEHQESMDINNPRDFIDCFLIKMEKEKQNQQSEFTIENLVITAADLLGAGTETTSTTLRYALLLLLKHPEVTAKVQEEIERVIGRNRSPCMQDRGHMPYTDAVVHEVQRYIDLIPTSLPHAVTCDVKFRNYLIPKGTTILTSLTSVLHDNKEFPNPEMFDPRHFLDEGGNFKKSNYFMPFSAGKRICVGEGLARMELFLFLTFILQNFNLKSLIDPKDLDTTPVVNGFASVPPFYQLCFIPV
CYP2C9 activ = increases human cytochrome P450 2C9 activity | P11712 | hit rate 1.4% among 96,000 | recombinant CYP2C9, luciferin-H conversion, luminescence; hits give high values; factor 1 = untreated enzyme, 0 = blocked | activation factor at 5 µM | AID 1024;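 active means activation factor of 2 or more for CYP2C9 at a 5 µM dose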
CYP2C9 inh = human CYP2C9 inhibition; hit rate 20% among 96,000; CYP2C9 Supersomes, luciferin-H conversion, luminescence; P11712; inhibition, % at 5 µM; AID 777;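 active means blocking of liver enzyme CYP2C9 beyond about 50% at 5 µM, limit read from the data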
CYP2C19 act = activators of human cytochrome P450 2C19. activation factor at 5 µM. recombinant CYP2C19, luciferin-H EGE luminescence; hits give high values; 0 = fully inhibited enzyme, 1 = untreated enzyme. P33261. 96,000 tested, under 10 active. AID 1025;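 active means activation factor of at least 2 at 5 µM in the primary screen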
Of the large screens only hits and unclear results are named; the others gave an inactive call.

CCNC(=S)N1CCN(C(c2ccccc2)c2ccccc2)CC1	CYP2C9 inh 91
O=C(CN1C(=O)c2ccccc2S1(=O)=O)N1CCN(c2ccccc2)CC1	none
COc1ccccc1S(=O)(=O)Cc1ccc(C(=O)N2CCN(c3ccccc3)CC2)o1	none
CC(C)Cn1c(-c2ccc(Cl)cc2)cnc1SCC(=O)N1CCOCC1	none (no result: Cav32 inh)
O=C(Nc1nc(-c2cc(Cl)sc2Cl)cs1)c1cccs1	CYP2C9 inh 83
Cc1nn(Cc2c(F)c(F)c(F)c(F)c2F)c(C)c1NC(=O)c1ccc(COc2ccccc2Cl)o1	CYP2C19 inhib 53, CYP2C9 inh 59 (no result: Cav32 inh)
COc1cc(NC(=O)Cn2c(-c3cncs3)nc3ccccc32)cc(OC)c1OC	CYP2C9 inh 56.1 (no result: Cav32 inh)
O=C(Cn1c(NCCCO)nc2ccccc21)c1cccs1	none (no result: CYP2C19 inhib, CYP2C9 activ, CYP2C9 inh, CYP2C19 act)
Cc1ccc(S(=O)(=O)N2CCOCC2)cc1NC(=O)COC(=O)CCC(=O)c1cccs1	none
CN(c1cccc(NC(=O)CN2C(=O)c3ccccc3S2(=O)=O)c1)S(C)(=O)=O	none
COc1ccc(CNC(=O)C2CCN(S(=O)(=O)c3ccc(-c4nn[nH]n4)cc3)CC2)cc1	CYP2C9 inh 65.0
O=S(=O)(Nc1ccncc1Cl)c1ccccc1	CYP2C9 inh 70
CCOC(=O)c1nn(-c2ccccc2C)c2nc(-c3ccc(Cl)cc3)c(C#N)c(=O)n12	none
CCOc1ccc(S(=O)(=O)Nc2cc(OC)c(OC)cc2C(=O)O)cc1	CYP2C9 inh 73
O=C(CCC(=O)c1cccs1)OCC(=O)N1CCN(C(=O)c2ccco2)CC1	none
COC(=O)C[C@H]1c2cc(F)cc(F)c2S(=O)(=O)N1C1CCN(Cc2ccccc2)CC1	none (no result: CYP2C19 inhib, CYP2C9 activ, CYP2C9 inh, CYP2C19 act)
COc1ccc(NC(=O)Cc2cccs2)c(OC)c1	CYP2C19 inhib 79
O=C(CSc1nnnn1-c1cccc2c1CCCC2)N1CCCC1	none (no result: CYP2C19 inhib, CYP2C9 activ, CYP2C9 inh, CYP2C19 act)
CC1CCN(C(=O)CCCOc2cc(=O)n(C)c3ccccc23)CC1	CYP2C19 inhib 50.3
c1coc(-c2nc3nc4ccccc4nc3n2-c2ccc3c(c2)OCCO3)c1	CYP2C9 inh 63.5
Cc1cc(Cl)c(S(=O)(=O)N2CCN(c3cccc(C)c3C)CC2)cc1OCC(N)=O	none
c1ccc(-c2ccc(C(c3ccccc3)n3ccnc3)cc2)cc1 (stereo not drawn)	none (no result: CYP2C19 inhib, CYP2C9 activ, CYP2C9 inh, CYP2C19 act)
O=C(CCSc1nc2ccccc2o1)N1CCOCC1	none (no result: CYP2C19 inhib, CYP2C9 activ, CYP2C9 inh, CYP2C19 act)
CC(=O)NCN1CCN(CNC(C)=O)CC1	none
CCn1c(COc2ccc3c(c2)OCO3)nnc1SCC(=O)c1ccc(Cl)cc1	CYP2C9 inh 51
Cc1ccc(Nc2nc(C(=O)N3CCC(C(=O)NCCN4CCOCC4)CC3)cs2)cc1	none
O=C(O)CCCN=CC1=C(O)C(C(=O)c2ccccc2)CCC1=O (stereo not drawn)	none (no result: CYP2C19 inhib, CYP2C9 activ, CYP2C9 inh, CYP2C19 act)
O=C1CCc2cc(S(=O)(=O)NC(Cc3ccccc3)C(=O)NCCC3=CCCCC3)ccc2N1 (stereo not drawn)	CYP2C19 inhib 68, CYP2C9 inh 61
COc1ccccc1NC(=O)COc1ccc(C(F)(F)F)cc1[N+](=O)[O-]	none (no result: CYP2C19 inhib, CYP2C9 activ, CYP2C9 inh, CYP2C19 act)
CCC(NC(=O)Nc1nnc(C(F)(F)F)s1)(C(F)(F)F)C(F)(F)F	Cav32 inh -7.8, CYP2C9 inh 71
Cc1ccc(C)c(N2CCN(C(=O)CN(C)S(=O)(=O)c3cnc[nH]3)CC2)c1	CYP2C19 inhib 92, CYP2C9 inh 100
CCOC(=O)/C(=C\Nc1ccc(OC(F)(F)F)cc1)Sc1ncc(C(F)(F)F)cc1Cl	none
CCc1c(C)sc(NC(=O)c2cccs2)c1C(=O)OC(C)C	CYP2C19 inhib 51, CYP2C9 inh 64
CC1CCCCN1S(=O)(=O)c1cccc2cccnc12 (stereo not drawn)	CYP2C19 inhib 79, CYP2C9 activ 3.9
CCn1c(SCC(=O)Nc2nccs2)nnc1-c1ccccc1	CYP2C19 inhib 92.1, CYP2C9 inh 51.7
c1ccc(-c2csc3ncn4nnnc4c23)cc1	none
CCOC(=O)C(NCc1ccc(F)cc1)(NC(=O)c1ccccc1)C(F)(F)F (stereo not drawn)	none (no result: CYP2C19 inhib, CYP2C9 activ, CYP2C9 inh, CYP2C19 act)
Cc1cc(/C=N/NC(=O)c2cccc([N+](=O)[O-])c2)c(C)n1-c1ccc(Cl)cc1Cl	Cav32 inh -6.4
COC(=O)c1cc2ccsc2n1Cc1nc(-c2ccc(Cl)cc2)oc1C	CYP2C19 inhib 54.8, CYP2C9 inh 89.1
COc1ccc(CNC(=O)c2cc(-c3cccs3)on2)cc1	none
O=C(COC(=O)C12CC3CC(CC(C3)C1)C2)Nc1ncc(Cl)cc1Cl	CYP2C19 inhib 79
O=C(NO)c1cc(OCC(F)(F)F)ccc1OCC(F)(F)F	none
CC1=C(C(=O)OCC2CCCO2)C(c2ccccc2OC(C)C)C2=C(CC(c3ccco3)CC2=O)N1 (stereo not drawn)	CYP2C19 inhib 97.7, CYP2C9 inh 81.1
CCN1C(=O)C2C(C1=O)N1C(c3cccs3)C3C(=O)N(CC)C(=O)C3N1C2c1cccs1 (stereo not drawn)	none
CCn1c(Cc2ccccc2)nnc1SCC(=O)Nc1ccc2c(c1)OCO2	CYP2C19 inhib 62
CCC(C(=O)NC(C)CCc1ccccc1)n1nc(C)n2c(cc3occc32)c1=O (stereo not drawn)	CYP2C19 inhib 70.7, CYP2C9 inh 87.2
COC(=O)c1cc2c(s1)-c1ccccc1OC2	CYP2C19 inhib 64.7
CN(C)CCCOC(=O)Cc1ccc(Cl)cc1	CYP2C19 inhib 69.3
CN(C)S(=O)(=O)c1cccc(-c2nnc(SCc3cc(Cl)cc4c3OCOC4)n2N)c1	CYP2C9 inh 82
CN(C(=O)Nc1ccc(S(=O)(=O)N(C)C)cc1)C1CCCCC1	none
COc1cc2c(C(=O)O)c(C)n(CC(C)C)c2c2ccccc12	none (no result: Cav32 inh)
CN(Cc1ccccc1)C(=O)c1ccc2c(c1)OCCO2	CYP2C19 inhib 83.6
O=c1oc2cc(O)ccc2c2ccccc12	CYP2C9 activ 2.2
Cc1cc(C)n2c(SCc3c(C)noc3C)nnc2n1	none (no result: CYP2C19 inhib, CYP2C9 activ, CYP2C9 inh, CYP2C19 act)
COc1ccc(-c2nnn(CC(=O)N3CCN(c4ccccc4OC)CC3)n2)cc1	none (no result: CYP2C19 inhib, CYP2C9 activ, CYP2C9 inh, CYP2C19 act)
CCOC(=O)N1CCN(C(=O)Cn2ncn3nc(-c4cccs4)cc3c2=O)CC1	none
COc1ccccc1NS(=O)(=O)c1ccc(NC(=O)CCNC(=O)c2ccco2)cc1	none
COc1ccc(Cl)cc1C(=O)NCc1cnn(C)c1C	none (no result: CYP2C19 inhib, CYP2C9 activ, CYP2C9 inh, CYP2C19 act)
Cc1ccc(N2C(=O)C3ON(c4ccccc4)C(c4ccncc4)C3C2=O)c(C)c1 (stereo not drawn)	CYP2C19 inhib 100, CYP2C9 inh 95
c1ccc(-c2oc3ncnc(NCCN4CCOCC4)c3c2-c2ccccc2)cc1	CYP2C19 inhib 83, CYP2C9 inh 98
COc1cc(S(=O)(=O)n2c(C)nc3ccccc32)ccc1F	CYP2C19 inhib 93.9
CC1CN=C(N(C(=O)Nc2ccccc2)c2ccc(S(=O)(=O)N3CCOCC3)cc2)S1 (stereo not drawn)	none
Cc1ccc(Cl)cc1NC(=O)COC(=O)C12CC3CC(CC(C3)C1)C2	none
COc1ccc(Nc2nccc3c2nnn3C)cc1	none
O=[N+]([O-])c1ccc(N2CCC(=NOCc3ccc(Cl)cc3)CC2)cc1	Cav32 inh -5.7
CCOC(=O)C1CCCN(C(=O)Cc2ccc(C)cc2)C1 (stereo not drawn)	none
CCOc1cc(C2NC(=O)N(C)C(C)=C2C(=O)OC)cc(Br)c1O (stereo not drawn)	CYP2C9 inh 86
